Compound activity from PubChem.
VDR inhibitor = blocks the human vitamin D receptor; VDR-SRC2-3 peptide fluorescence polarization, 2 h; Potency, µM, without a hit: max response, negative = inhibition, usual class: inhibitors; actives 0.93% (n = 400,000); AID 504847; P11473; note: % is set by controls: 0 for no effect and ±100 for the full control effect
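Reagent solutions, kept cold and dark, are dispensed first; compounds are then pinned in at 23 nl, plates briefly spun, and incubated 2 h at ambient temperature. Inhibition of VDR–SRC2-3 peptide binding is read by fluorescence polarization.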
BRCA1 expr up = increases BRCA1 expression | MCF7-BRCA1-FFLuc reporter, luminescence, 48 h; response scale: scaled: vehicle 0%, 10 µM genistein 100% | Potency, µM (highest dose often 46.1 µM), for the others: at the top dose activation, most hits filed as activators | actives 1.1% (n = 380,000) | AID 624202; note: nearly all actives have a fitted effect of over 80% in size
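Reporter cells (MCF7, BRCA1 promoter-firefly luciferase) received library compounds across a concentration series for 48 h. End-point luminescence was measured and concentration-effect curves derived after normalization.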
PLK1 PBD block = blocks phosphopeptide binding to human PLK1 polo-box domain; Potency, µM, for the others: max response, negative = inhibition, most hits filed as inhibitors; P53350; AID 720504; actives 2.8% (n = 360,000); Plk1 PBD binding of FITC phosphopeptide, fluorescence polarization; note: series mostly up to about 57 µM; % is set by controls: 0 for no effect and ±100 for the full control effect; nearly all actives have a fitted effect of over 65% in size
Tb PFK block = blocks T. brucei phosphofructokinase; O15648; actives 0.17% (n = 330,000); Potency, µM (top dose mostly 57.5 µM), for the others: top-dose activity, negative = inhibition, actives largely listed as inhibitors; T. brucei PFK, ADP-Glo luminescence;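 note: 0% = uninhibited 1x PFK enzyme wells and -100% = no-enzyme wells; nearly all actives have a fitted effect of over 60% in size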
Target sequence (O15648 whole entry, looked up): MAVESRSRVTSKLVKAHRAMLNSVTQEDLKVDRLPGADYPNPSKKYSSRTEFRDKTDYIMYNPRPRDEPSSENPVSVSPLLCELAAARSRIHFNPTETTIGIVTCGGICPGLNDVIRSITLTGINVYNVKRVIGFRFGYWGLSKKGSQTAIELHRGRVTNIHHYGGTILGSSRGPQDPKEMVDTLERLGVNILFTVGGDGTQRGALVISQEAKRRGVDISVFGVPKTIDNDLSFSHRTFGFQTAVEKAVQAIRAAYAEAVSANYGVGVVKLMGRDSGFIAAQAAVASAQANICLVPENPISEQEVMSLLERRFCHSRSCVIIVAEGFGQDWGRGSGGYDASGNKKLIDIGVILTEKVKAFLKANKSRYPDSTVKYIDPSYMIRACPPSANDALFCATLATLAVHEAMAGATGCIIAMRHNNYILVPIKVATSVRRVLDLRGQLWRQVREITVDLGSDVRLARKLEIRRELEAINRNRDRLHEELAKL
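Compounds were pin-transferred as a titration series up to 57 uM into substrate buffer (0.5 mM F6P, 0.1 mM ATP, pH 8.0), then 1.25 nM PFK was added and reactions ran 45 min before ADP-Glo detection.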
Numbers without * were called inactive; ? = inconclusive; · = not tested or not shown. In the library only some 3.9% were active in any assay of this set; here they are far more common. Calls come from the whole dose curve; as a rule, active = well fitted curve in the direction sought with a large enough effect; inconclusive = small, poorly fitted or top-dose-only effect, or another doubt; inactive = no such curve, though single readings can be large; an effect the other way counts as inactive or inconclusive. Potency is the fitted concentration of half-maximal effect.

SMILES	VDR inhibitor	BRCA1 expr up	PLK1 PBD block	Tb PFK block
Cc1c(/C=C/C(=O)c2ccc(C(C)C)cc2)cnn1C	5.2%	11.2µM*	-14.7%	0.4%
NC(=S)N/N=C/c1ccc(-c2ccc(Cl)c(Cl)c2)o1	-14.3%	-39.5%	-13.9%	5.8%
COc1ccc(C(=O)NNC(=O)C(=O)Nc2ccc(C)cc2)cc1	0.1%	-12.4%	3.6%	1.0%
CCOc1ccc(CNC(=O)c2cccc(NC(=O)N3CCSc4ncccc43)c2)cc1	7.8%	·	·	·
CN(Cc1ccccc1)C(=O)[C@@H]1CCCN1C(=O)[C@@H]1CCCN1C(=O)c1ccc(Cl)cc1	·	-2.2%	2.7%	·
CCCc1cc(C(=O)Nc2ccc(F)c(Cl)c2)no1	-16.3%	11.2µM*	-11.1%	-18.1%
COc1ccc(S(=O)(=O)N2CCC(C(=O)NCCC(=O)Nc3cccc(Cl)c3)CC2)cc1	28.2µM*	17.2%	6.7µM*	0.9%
O=[N+]([O-])c1cc([N+](=O)[O-])c2oc(-c3ccccc3)c(Br)c2c1O	-28.3%	-70.4%	8.44µM*	-0.6%
C[C@H](NC(=O)CNC(=O)[C@@H](NC(=O)[C@H](Cc1ccccc1)NC(=O)CNC(=O)CNC(=O)[C@@H](N)Cc1ccccc1)[C@@H](C)O)C(=O)N[C@@H](CCCN=C(N)N)C(=O)N[C@@H](CCCCN)C(=O)N[C@@H](CO)C(=O)N[C@@H](C)C(=O)N[C@@H](CCCN=C(N)N)C(=O)N[C@H](CN)CCCCN	0.5%	·	·	·
Cc1c(C(=O)NC2CCC(C)CC2)oc2ccccc12 (centres undefined)	-7.0%	5.01µM*	-8.8%	0.4%
Cc1[nH]c(=O)[nH]c(=O)c1S(=O)(=O)N1CCC(C(=O)NC(C)c2ccccc2)CC1 (centres undefined)	-16.9%	-10.5%	33.6µM*	7.9%
O=C(Nc1ccc(Cl)c(Cl)c1)Nc1ccccn1	5.5%	76.7%	4.0%	4.8%
Cc1cccc(N2CCn3c2nc2c3c(=O)n(C/C=C/c3ccccc3)c(=O)n2C)c1	8.9%	·	·	·
Cc1ccc(NC(=O)Cn2cc(S(=O)(=O)Cc3ccc(F)cc3)c3ccccc32)cc1Cl	11.4%	·	·	·
O=C1NC2(O)C(=O)c3ccccc3C2(O)N1 (centres undefined)	4.9%	14.7%	-1.6%	-3.6%
C/C(=N\O)C(=O)NCC1CCNCC1	5.2%	-2.1%	26.7µM*	-7.5%
COCCNC(=O)C(=O)Nc1cccc(Br)c1	-3.9%	?	-14.9%	-6.0%
CCOc1ccccc1C(=O)Nc1cc(-c2nc3cccnc3s2)ccc1C	8.9%	·	·	·
O=C(Nc1cc(N2CCCCC2)ncn1)c1ccc(F)cc1	-17.1%	51.6%	29.9µM*	-3.5%
O=C(Nc1cc(S(=O)(=O)Nc2ccc(Cl)cc2)ccc1N1CCCCC1)c1ccc(F)cc1	?	-58.8%	11.9µM*	-5.9%
COc1ccc2c(c1)CCCC(Br)C2=O (centres undefined)	?	-10.0%	10.6µM*	·
COc1ccc([C@@H]2CC(=O)[C@@H]3CN(S(=O)(=O)c4ccc(C)cc4)[C@H](c4cccc(Cl)c4)C[C@@H]3N2S(=O)(=O)c2ccccc2)cc1	·	-3.6%	3.5%	·
Cc1ccc(C)c(N2CCN(C(=O)c3ccc(-c4nc(COc5ccccc5)c(C)o4)cc3)CC2)c1	12.7%	·	·	·
O=C(Nc1nnc(COc2ccc(F)cc2)s1)c1cccs1	0.5%	-14.1%	-12.0%	3.7%
COc1cc(/C=C/c2ccc3c(Br)cc(Br)c(O)c3n2)ccc1O	?	-76.9%	23.8µM*	0.7%
SMILES	VDR inhibitor	BRCA1 expr up	PLK1 PBD block	Tb PFK block
COC(=O)c1ccc(OC(=O)CS(=O)c2ccccc2[N+](=O)[O-])cc1 (centres undefined)	-4.1%	-16.8%	?	4.1%
Cc1ccc(-c2nnc(SCc3ccccc3F)o2)cc1	-25.6%	?	21.2µM*	-14.2%
N#CCCCS(=O)(=O)c1nnnn1-c1ccc(F)cc1Br	44.7µM*	·	·	·
COc1ccc(C(=O)Nc2nc3ccccc3s2)cc1OC	0.7%	4.47µM*	4.1%	-6.3%
CC(=O)Nc1ccc(C(=O)OCC(=O)N(c2ccccc2)C2CCCCC2)cc1	-1.6%	-44.2%	-1.6%	0.0%
COCCNC(=O)C(c1ccco1)N(C(=O)Cn1nnc2ccccc21)c1cc(C)ccc1C (centres undefined)	?	6.5%	3.36µM*	-6.1%
C=CCn1c(CNc2ccccc2)nnc1SCC(=O)N/N=C/c1ccc(O)cc1O	-22.5%	-63.9%	26.7µM*	-0.5%
O=C(NCc1ccccc1)c1ccc(-c2ccccc2F)o1	7.9%	11.2µM*	-4.6%	-2.2%
COC(=O)/C(=C(/F)Sc1cc(C)c(O)c(C)c1)C(F)(F)F	1.2%	3.6%	3.77µM*	-3.1%
CSc1nnc2c3ccccc3c3ccccc3c2n1	?	-11.8%	21.2µM*	-5.4%
c1ccc(CCc2nc(-c3ccccc3)no2)cc1	-1.6%	12.6µM*	-7.2%	-0.8%
CCOc1ccc(N(CC(=O)NC2CCCCC2)S(=O)(=O)c2c(C)noc2C)cc1	?	0.0%	29.9µM*	-1.9%
COc1cc(CNC(=O)CCCC(=O)c2ccccc2)cc(OC)c1OC	-28.9%	-7.9%	23.8µM*	3.7%
Cc1c(C(=O)N2CCOCC2)c(S(=O)(=O)Nc2ccc(OC(F)(F)F)cc2)c(C)n1C	2.7%	-3.1%	-5.1%	-3.8%
Cc1sc(NC(=O)CS(=O)(=O)c2ccccc2)c(C#N)c1C	-12.6%	?	-9.4%	-11.8%
CNc1ccccc1C(C)(C)c1cc(-c2cc(C)cc(C)c2)no1	-21.8%	-51.8%	-2.5%	-5.9%
COc1cc(/C=C2\CCCc3c2nc2ccccc2c3C(=O)O)cc(OC)c1O	-23.5%	0.0%	26.7µM*	?
O=c1ccc2cc3c4c(c2o1)CCCN4CCC3	2.2%	-16.5%	16.8µM*	-16.7%
CC(=O)c1ccc(N2Cc3ccccc3C2=NC(=O)c2cccs2)cc1	-9.5%	?	-13.7%	0.2%
Cn1c(SCc2c(F)cccc2Cl)nnc1-c1cccs1	9.5%	3.98µM*	-12.4%	0.2%
COc1ccccc1N(Cc1cc(=O)[nH]c2ccccc12)C(=O)C(C)C	-9.6%	-21.0%	-2.9%	-3.0%
CCCCCCCCCCCCC/C=C/[C@@H](O)[C@H](CO)NC(=O)CCCCC	-6.6%	·	·	·
Cn1c(NCc2ccccc2O)nc2ccccc21	-0.8%	?	-1.0%	-17.0%
O=C(Nc1cccc([N+](=O)[O-])c1)C(=O)N1CCCCC1	-13.3%	4.47µM*	-11.7%	-0.3%
CCOc1cccc(CNc2ccc(O)cc2)c1OCc1ccc(Cl)cc1	?	-11.3%	-8.3%	-2.4%
SMILES	VDR inhibitor	BRCA1 expr up	PLK1 PBD block	Tb PFK block
COc1cccc(CN(CC(=O)NC2CCCC2)C(=O)c2csnn2)c1	7.5%	3.7%	1.7%	-0.8%
COc1cc(SC#N)ccc1N=Cc1c(C)[nH]n(-c2cccc3ccccc23)c1=O	?	-11.2%	?	-2.5%
CN(C(=O)CSc1cn(CC(=O)N2CCOCC2)c2ccccc12)c1ccccc1	?	16.9%	11.9µM*	-0.1%
CCN(Cc1ccccc1)c1ccc(/C=C(\C#N)c2ccccn2)cc1	-11.0%	5.01µM*	-6.5%	-5.0%
COc1ccc(C(=O)NNC(=O)C2=NN(c3ccccc3)C(=O)CC2)cc1	-9.7%	-3.2%	-18.2%	-10.3%
CCOC(=O)C(=O)Nc1nnc(C2CCCCC2)s1	-13.1%	0.0%	23.8µM*	-0.6%
COc1ccc(/C=C2\SC(=S)N(CCCC(=O)NNC(=O)c3ccccc3O)C2=O)cc1	-1.6%	-85.8%	23.8µM*	-0.1%
CCC1Oc2ccc(C)cc2N(CC(=O)NCc2ccc(OC)cc2)C1=O (centres undefined)	0.3%	2.5%	·	·
Cc1sc(NC(=O)CCS(=O)(=O)c2ccccc2)c(C#N)c1C	89.1µM*	-35.2%	13.4µM*	-22.3%
CCOC(=O)c1nn(-c2ccc(OC)cc2)c(=O)c2c(N)scc12	17.8µM*	-31.6%	?	-23.4%
CN(CC(=O)Nc1ccc(Cl)c(Cl)c1)CC(=O)N1CCCCCC1	·	-10.6%	-0.2%	·
